FEN1 inhibitor: qHTS Assay for the Inhibitors of Human Flap endonuclease 1 (FEN1) | actives 0.35% (n = 390,000) | Potency, µM (titrated, usually from 114 µM), for inactives: top-dose activity change, negative = inhibition, most hits filed as inhibitors | P39748 | Recombinant FEN1 flap cleavage, fluorescence, 15 min | AID 588795, 2011; further: on the % scale 0 is the no-effect control and ±100 the full control effect; nearly all actives have a fitted effect of over 65% in size
Target sequence (P39748 whole entry, looked up): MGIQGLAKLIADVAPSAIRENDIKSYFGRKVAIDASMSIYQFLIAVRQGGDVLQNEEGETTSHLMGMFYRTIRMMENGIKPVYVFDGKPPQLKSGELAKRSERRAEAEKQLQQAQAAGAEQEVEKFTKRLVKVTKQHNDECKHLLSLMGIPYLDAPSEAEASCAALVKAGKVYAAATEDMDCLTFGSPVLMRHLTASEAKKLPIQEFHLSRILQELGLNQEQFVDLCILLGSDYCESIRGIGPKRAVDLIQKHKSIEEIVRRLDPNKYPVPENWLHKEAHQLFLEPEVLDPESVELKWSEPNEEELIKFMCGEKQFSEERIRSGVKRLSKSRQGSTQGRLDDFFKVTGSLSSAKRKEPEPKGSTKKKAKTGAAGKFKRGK
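Enzyme 10 nM, 15 min RT preincubation with compound; start with substrate 50 nM final; reads at 0 and 15 min; qHTS titration, four-parameter Hill fit.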
Pol kappa inh: qHTS for Inhibitors of Polymerase Kappa; actives 0.53% (n = 400,000); Potency, µM (top dose mostly 107 µM), for the others: at the top dose activity, negative = inhibition, actives largely listed as inhibitors; DNA polymerase kappa (Homo sapiens), Q9UBT6; purified Pol kappa, fluorescent DNA synthesis assay, 10 min; further: on the % scale 0 is the no-effect control and ±100 the full control effect
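Inhibition of 10 nM Pol kappa is measured by a fluorescent read-out at 0 and 10 min following addition of 50 nM substrate (final), with a 15-min room-temperature compound preincubation.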
POLH inh: qHTS for Inhibitors of Polymerase Eta | DNA polymerase eta (Homo sapiens), Q9Y253 | recombinant Pol eta, fluorescent DNA replication assay | Potency, µM (titrated, usually from 114 µM), for inactives: at the highest dose activity change, negative = inhibition, hits mostly inhibitors | actives 1.2% (n = 390,000); further: on the % scale 0 is the no-effect control and ±100 the full control effect
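Pol eta at 10 nM preincubated with compounds 15 min at room temperature; reaction started with fluorescent substrate (50 nM final) and read kinetically at 0 and 10 min.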
Pol beta inh: qHTS Assay for Inhibitors of DNA Polymerase Beta; actives 1.3% (n = 340,000); Potency, µM (top dose mostly 114 µM), without a hit: at the highest dose activity change, negative = inhibition, actives largely listed as inhibitors; Pol beta primer extension/strand displacement, fluorescence kinetic; P06746; AID 485314, 2010; further: on the % scale 0 is the no-effect control and ±100 the full control effect
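Homogeneous kinetic assay of primer extension and strand displacement by 10 nM Pol beta, preincubated 15 min at room temperature with compound before 50 nM substrate (final) was added. Read at 0 and 10 min; four-parameter Hill fit.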
Pol iota inh: qHTS for Inhibitors of Polymerase Iota; DNA polymerase iota (Homo sapiens), Q9UNA4; Pol iota fluorescent replication assay, 10 min; Potency, µM (highest dose often 115 µM), inactives show at the top dose activity, negative = inhibition, usual class: inhibitors; actives 1% (n = 390,000)
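Pol iota at 10 nM preincubated 15 min with compounds at room temperature; reaction started with fluorescent substrate, 50 nM final. Fluorescence read kinetically at 0 and 10 min; buffer-only wells as negative control.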
WRN inhibitor: qHTS for Inhibitors of WRN Helicase | Bifunctional 3'-5' exonuclease/ATP-dependent helicase WRN (Homo sapiens), Q14191 | Potency, µM (highest dose often 114 µM), inactives show top-dose activity change, negative = inhibition, most hits filed as inhibitors | WRN helicase unwinding, fluorescent forked duplex, kinetic | actives 0.46% (n = 360,000) | AID 651768, 2012; further: on the % scale 0 is the no-effect control and ±100 the full control effect; nearly all actives have a fitted effect of over 55% in size
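WRN at 20 nM final was preincubated with compound for 15 min at room temperature; reaction started with 100 nM forked duplex oligonucleotide carrying fluorophore and quencher plus 2 mM ATP (final). Unwinding followed kinetically by red fluorescence (ex 525/em 598 nm).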
An asterisk follows results filed as active; ? = inconclusive; nt = not tested or not shown; [ ] = another dose, or the depositor's remark. Sampled rows, rich in hits. Any-hit rate of the full collection: about 2.4%. The call rests on the fitted dose curve; in most records, active means well fitted curve in the direction sought with a large enough effect; inconclusive means small, poorly fitted or top-dose-only effect, or another doubt; inactive means no such curve, though single readings can be large; an effect the other way counts as inactive or inconclusive. Potency means the concentration at half of the fitted maximal effect.

SMILES	FEN1 inhibitor	Pol kappa inh	POLH inh	Pol beta inh	Pol iota inh	WRN inhibitor
Cc1cn([C@H]2C[C@H](O)[C@@H](CNC(=O)[C@H](N)C3CC3)O2)c(=O)[nH]c1=O	nt	nt	-2.4%	nt	nt	-3.3%
COc1ccccc1NC(=O)Cn1c(=O)n(CCC(=O)NCC2CCCO2)c(=O)c2cc(OC)c(OC)cc21 (configuration not stated)	15.7%	-12.1%	-3.2%	16.8%	6.3%	nt
Cc1ccccc1N=Cc1cc2c(cc1[N+](=O)[O-])OCO2	-1.3%	-11.1%	-15.0%	10.6%	31.2%	-22.0%[57.1 µM]
O=C1C(c2[nH]c3ccc(S(=O)(=O)O)cc3c2O)=Nc2ccc(S(=O)(=O)O)cc21	?	?	nt	nt	25.1µM*	nt
Clc1ccc2c(-c3ccccc3)nc(-c3cccs3)nc2c1	nt	nt	nt	nt	nt	1.5%
CCCCn1c(NC(=O)c2ccccc2Cl)c(C#N)c2nc3ccccc3nc21	?	-10.5%	20µM*	0.5%	3.55µM*	-34.9%
Cn1c(SCC(=O)c2cc(Cl)c(Cl)s2)nnc1-c1ccco1	-21.0%	31.6µM*	?	20µM*	15.8µM*	?
O=C1C2C3C=CC(C3)C2C(=O)N1CNc1ccc(O)cc1 (configuration not stated)	nt	nt	nt	39.8µM*	nt	nt
C=CCn1c(SCC(=O)Nc2nnc(C)s2)nnc1C1CC1	-3.4%	-33.0%	?	25.1µM*	?	-7.0%
COc1ccccc1CCNC(=O)c1ccc2nc[nH]c2c1	-7.6%	-10.5%	?	44.7µM*	0.8%	-6.4%
Cc1cccc(N2CCN(C(=O)Cn3nc(C)n4cccc4c3=O)CC2C)c1 (configuration not stated)	8.6%	-8.4%	-23.1%	1.4%	11.2%	0.3%
Cc1ccc(NC(=O)Cn2c(=O)n(-c3ccc(CC(=O)NCC4CCCO4)cc3)c(=O)c3ccccc32)cc1 (configuration not stated)	-10.0%	-0.6%	-11.3%	21.6%	-4.9%	nt
c1coc(CSSCc2ccco2)c1	?	8.91µM*	20µM*	nt	?	50.1µM*
COc1cc(N(C)C)ccc1C=c1c2ccccc2n2c1cc(-c1ccccc1)[n+]2C	7.94µM*	?	22.4µM*	nt	?	20µM*
COCCN1C(=O)COc2ccccc2C1C(=O)NC1CCCC1 (configuration not stated)	nt	nt	nt	nt	nt	-9.3%
O=C(Nc1nc2nc(-c3ccccc3)cc(=O)n2[nH]1)c1ccc(F)cc1	13.3%	-22.3%	-7.3%	-1.6%	-6.4%	nt
N#Cc1ccc(/C=C\c2nccc3c2[nH]c2ccccc23)cc1	-3.1%	-18.4%	-1.4%	17.8µM*	?	-27.5%
CN(C)c1ccc(C(CNS(=O)(=O)c2ccc(F)cc2)N2CCCC2)cc1 (configuration not stated)	3.8%	-1.3%[60.1 µM]	-11.3%	5.6%	13.2%	nt
Cc1ccc(C(=O)CSc2nc3cc(C(=O)NC4CCCC4)ccc3c(=O)n2CC2CCCO2)c(C)c1 (configuration not stated)	-0.7%	1.1%	-11.4%	-0.3%	4.4%	nt
O=C(NCc1ccccc1)C1=C[C@@H](c2ccc3c(c2)OCO3)C[C@@H](OCCCCO)O1	-20.3%	-9.5%	-0.5%	nt	-13.2%	-10.4%
O=C1OC(/C(=C\Nc2cc(Cl)ccc2O)[N+](=O)[O-])c2ccccc21 (configuration not stated)	-6.7%	-14.3%	22.4µM*	-7.7%	?	-30.1%
Cc1cc(C(=O)O)ccc1-n1c(C)cc(/C=C(/C#N)C(=O)Nc2ccccc2)c1C	0.7%	-9.4%	?	-5.3%	79.4µM*	?
C#CCNC(=O)C1=C[C@@H](c2ccc3c(c2)OCO3)C[C@@H](OCCCCO)O1	7.9%	-39.0%	?	nt	50.1µM*	-19.7%
COc1ccccc1NC(=O)c1ncn(-c2ccccc2)n1	3.2%	-7.2%	nt	5.4%	89.1µM*	nt
CCn1c(SCC(=O)NCc2cccs2)nnc1-c1cccs1	4.6%	-4.8%	-5.3%	-7.1%	8.3%	-4.1%
SMILES	FEN1 inhibitor	Pol kappa inh	POLH inh	Pol beta inh	Pol iota inh	WRN inhibitor
CCOc1cc(CNS(=O)(=O)c2ccc3c(c2)C(C)(C)C(=O)N3)cc(OCC)c1OCC	-0.8%	1.5%	-5.0%	8.0%	?	nt
COc1ccc(CNc2ncncc2-c2c(C)noc2C)c(OC)c1	nt	-1.2%[60.1 µM]	nt	nt	nt	nt
COCCNC(=O)C1CCCN(C(=O)/C=C/c2ccccc2)CC1 (configuration not stated)	nt	nt	nt	nt	nt	-2.3%
Cc1nc2ccn(Cc3ccco3)c(=O)c2cc1C(=O)N1CCN(c2ccccc2F)CC1	-1.8%	0.0%	-11.7%	37.1%	12.8%	nt
COc1ccc(CCNC(=O)Nc2nc(C(N)C3CCCCC3)cs2)cc1OC (configuration not stated)	nt	nt	nt	nt	nt	4.3%
CCc1ccccc1OCC(=O)Nc1ccc(S(N)(=O)=O)cc1	-4.4%	-5.6%	8.7%	-1.1%	-4.9%	7.8%
CCOc1ccc(NC(=O)/C(C#N)=C/c2cn(CC(=O)O)c3ccccc23)cc1	10.9%	-16.7%	-18.3%	-9.1%	98.8%	-21.1%
